Measurements reported in PubChem BioAssay.

The compounds below were run against Follistatin-related protein 3 (Homo sapiens) (UniProt O95633) (assay: FSTL3 binders on small-molecule microarrays, primary screen, biochemical, small-molecule microarray, 635 nm fluorescence (AID 1105;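 also: score merges emission near 667 nm and signal to noise per printed spot across three slides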)). Conditions: FSTL3 binding, higher = more signal.
Chain of Follistatin-related protein 3 (Homo sapiens) (O95633 whole entry, looked up): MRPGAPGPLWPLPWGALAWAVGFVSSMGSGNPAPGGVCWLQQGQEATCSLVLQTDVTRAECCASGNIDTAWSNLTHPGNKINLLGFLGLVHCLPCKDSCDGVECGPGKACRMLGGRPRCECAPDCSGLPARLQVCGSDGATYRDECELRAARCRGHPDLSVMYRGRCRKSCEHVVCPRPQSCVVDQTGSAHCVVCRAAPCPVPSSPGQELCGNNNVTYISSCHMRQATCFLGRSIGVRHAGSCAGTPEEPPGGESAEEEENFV

Row | SMILES | composite z-score
1 | COc1ccc([Si](C)(C)[C@H]2[C@H](CC(=O)N3CCC[C@H]3CO)O[C@@]3(C(=O)N(Cc4cccc(N5C(=O)COc6ccccc65)c4)c4ccccc43)[C@@H]2C)cc1 | 0.959
2 | CC(=O)OC[C@H]1O[C@H](C#CCCCc2ccccc2)C=C[C@@H]1OC(C)=O | 0.556
3 | CC(C)[C@H](NC(=O)OC(C)(C)C)[C@@H](O)CC(=O)OC(C)(C)C | -0.746
4 | COCCCNC(=O)[C@]1(CCC(=O)OC(C)(C)C)N=C(c2ccc(OCCCO)cc2)O[C@@H]1c1ccccc1N=[N+]=[N-] | 1.06
5 | C[C@@H]1C=CCC(=O)OC[C@H](C)C(=O)N[C@@H](C)C(=O)OC1 | 0.413
6 | COC(=O)[C@@]1(Cc2ccc(F)cc2)[C@H]2c3cc(C(=O)N(C)C)n(Cc4ccc(OC)c(OC)c4)c3C[C@H]2CN1C(=O)c1ccccc1 | -0.32
7 | CCCCCN1CC=CC23O[C@@H]4C=CCOC(=O)[C@@H]4[C@H]2C(=O)N(CCCCCCO)[C@@H]3C1=O (stereo not given in full) | -1.81
8 | COc1ccc(O[C@H]2C=C[C@@H](c3ccccc3)O[C@@H]2COC(=O)CCC(C)=NO[C@H](C)c2cn([C@@H]3COC[C@H]3O)nn2)cc1 | 0.706
9 | C#C[C@@H]1Oc2ccccc2S(=O)(=O)N2CCC[C@H]12 | -0.0777
10 | CC(C)(C)OC(=O)CC[C@]1(C(N)=O)COC(c2ccc(OCCCO)cc2)=N1 | 0.278
11 | COc1ccc(O[C@H]2C=C[C@@H](c3ccccc3)O[C@@H]2COC(=O)CCC(C)=NOC[C@@H](C)[C@H](OCc2ccccc2)C(C)C)cc1 | -0.629
12 | Cc1ccc(F)cc1S(=O)(=O)N[C@@H]1CCN(Cc2ccc(CC(C)C)cc2)C1 | -0.301
13 | CCc1cc2c(nc1CC)CCN(CCC(C)=NOC(C)CN1CCCc3nc(C)c(C)cc31)C2 (stereo not given) | 1.32
14 | Cc1ccc(S(=O)(=O)N[C@@H]2COC(=O)[C@H](C)COC(=O)CC=C[C@H]2C)cc1 | 1.41
15 | O=C1C[C@@H](O)[C@@H](O)[C@@H]2[C@@H]3C(=O)N(Cc4ccc5c(c4)OCO5)C(=O)[C@@H]3CC[C@@H]12 | 0.675
16 | CN1C(=O)[C@@]2(CCC(=O)OC(C)(C)C)N=C(c3ccc(OCCCO)cc3)O[C@H]2c2ccccc21 | 0.529
17 | COCCOC(=O)N1C(=O)[C@@]2(c3cc(C#CC4(O)CCCCCC4)ccc31)[C@H](C(=O)N1CCN(c3ncccn3)CC1)[C@H]1C(=O)O[C@H](c3ccccc3)[C@H](c3ccccc3)N1[C@@H]2c1ccc(OCCO)cc1 | 1.19
18 | CCOC(=O)[C@H](CC(C)C)NC(=O)CCC1CC(OC(=O)NCc2cccc3ccccc23)CC2(CCCC(COC(=O)NCCc3ccccc3OC)O2)O1 (stereo not given in full) | 0.866

Row | SMILES | composite z-score
19 | COC(=O)[C@H](C)NC(=O)CCC1CC(OC(=O)NCc2cccc3ccccc23)CC2(CCCC(COC(=O)NCCc3ccc(Cl)cc3)O2)O1 (stereo not given in full) | 0.494
20 | O[C@@H](Cc1ccccc1)[C@H]1C2C=CCCC(c3ccccc3)=C2CN1Cc1cccc(Cl)c1 (stereo not given in full) | 0.847
21 | O=C1[C@H]2[C@H]3[C@H](O)[C@H](O)CC(=NO[C@@H]4O[C@H](CO)[C@@H](O)[C@H](O)[C@H]4O)[C@@H]3CC[C@H]2C(=O)N1Cc1ccccc1 | -0.0746
22 | COCCOC(=O)N1C(=O)[C@@]2(c3cc(C#CCNC(N)=O)ccc31)[C@H](c1ccccc1OCCO)N1[C@H](c3ccccc3)[C@H](c3ccccc3)OC(=O)[C@H]1[C@@H]2C(=O)N1CCN(c2ncccn2)CC1 | 0.623
23 | O=C1[C@H]2[C@H]3[C@H](O)[C@H](O)CC(=NO[C@@H]4O[C@H](CO)[C@@H](O)[C@H](O)[C@H]4O)[C@H]3CC[C@H]2C(=O)N1Cc1ccccc1 | 0.0042
24 | CC(C)(C)N1C(=O)[C@H]2[C@H]3[C@H](O)[C@H](O)CC(=NO[C@@H]4O[C@H](CO)[C@@H](O)[C@H](O)[C@H]4O)[C@@H]3CC[C@H]2C1=O | 1.01
25 | O=C1[C@H]2[C@H]3[C@H](O)[C@H](O)CC(=NO[C@@H]4O[C@H](CO)[C@@H](O)[C@H](O)[C@H]4O)[C@H]3CC[C@H]2C(=O)N1C1CCCCC1 | -0.182
26 | CC[C@@H](c1ccccc1)n1c(=O)n2n(c1=O)[C@H]1[C@H](O)[C@@H]3O[C@@H]3C(=NOCC(C)C)[C@H]1CC2 | 0.227
27 | CCCC[C@@H](O)C1=C(C)C[C@H]2C(=O)N(Cc3ccccc3)C(=O)[C@H]2[C@H]1CO | 0.449
28 | CC(C)=C1C(=O)C(c2ccccc2)=C2CN3C(=O)N(CCc4ccccc4)C(=O)[C@]3(Cc3ccc(F)cc3)[C@H]21 | -0.655
29 | N#Cc1ccc(NN2C(C(O)c3cc(C(F)(F)F)cc(C(F)(F)F)c3)C=CC3C(=O)N(c4ccccc4)C(=O)C32)cc1 (stereo not given) | 1.02
30 | [N-]=[N+]=NCc1ccccc1[C@@H]1OC(c2ccc(OCCCO)cc2)=N[C@]1(Cc1ccccc1)C(=O)N1CCOCC1 | 0.589
31 | CC(CCN1CCCCc2nc(C)c(C)cc21)=NOC(C)CN1CCCCc2nc(C)c(C)cc21 (stereo not given) | 1.42
32 | O=C(NN=C1C[C@@H](O)[C@@H](O)[C@@H]2[C@@H]3C(=O)N(c4cccc(Oc5ccccc5)c4)C(=O)[C@@H]3CC[C@H]12)OCc1ccccc1 | -0.146
33 | CCOC(=O)CCN1C(=O)[C@H]2[C@H]3[C@H](O)[C@H](O)CC(=O)[C@H]3CC[C@H]2C1=O | 0.565
34 | O=C1O[C@@H](c2ccccc2)[C@@H](c2ccccc2)N2[C@@H](c3ccc(OCCO)cc3)[C@]3(C(=O)Nc4ccc(C#CCCO)cc43)[C@@H](C(=O)N3CCCCCCC3)[C@H]12 | 1.55
35 | c1ccc(C2NCCc3c2[nH]c2ccccc32)cc1 (stereo not given) | -0.142
